Most compounds without a hit are left out; they make up all but 7.8% or so of the library.
VACV Venus inh: inhibitors of vaccinia virus (Venus reporter). Vaccinia virus Venus reporter expression, fluorescence. Potency, µM (series often up to 36.5 µM), hits mostly inhibitors. actives 0.46% (n = 330,000); calls by dose curve; tested in A549 cells; note: nearly all actives have a fitted effect of over 30% in size
Lassa entry inh: blocks Lassa virus binding to or entry into cells; Lassa virus pseudotype entry inhibition, cell reporter; Potency, µM (highest dose often 37.9 µM), usual class: inhibitors; actives 1.2% (n = 300,000); AID 540256; calls by dose curve; tested in HEK293 cells; note: nearly all actives have a fitted effect of over 50% in size
HCV inhibitor: HCV inhibition; actives 3.4% (n = 340,000); Huh7.5.1 HCVcc-Cre infection, luciferase reporter, 44 h; AID 651820; Potency, µM (highest dose often 41.8 µM), most hits filed as inhibitors; active = well fitted inhibition curve with a large enough effect; inconclusive = small, poorly fitted or top-dose-only effect, or another doubt; inactive = no such curve, though single readings can be large or run the other way
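After 44 h co-culture of compound, cells and HCVcc-Cre (~0.5 moi), substrate is added for 15 min at room temperature and luciferase measured over 15 sec. Cells were seeded at 1,000/well and pre-cultured 4 h.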
MARV entry inh: blocks Marburg virus binding to or entry into cells; actives 1.8% (n = 300,000); Potency, µM (doses to about 37.8 µM), hits mostly inhibitors; Marburg virus pseudotyped entry inhibition, cell reporter; calls by dose curve; tested in HEK293 cells
Vaccinia mCherry: vaccinia inhibition (mCherry reporter); Potency, µM (top dose mostly 36.5 µM), hits mostly inhibitors; Vaccinia virus mCherry reporter infection, fluorescence; AID 720579; actives 0.63% (n = 310,000); calls by dose curve; tested in A549 cells; note: nearly all actives have a fitted effect of over 35% in size
HCMV inh: blocks human cytomegalovirus replication | HFF cells, HCMV-luciferase reporter, 72 h; active compounds read low | activity change, negative = inhibition, % at 57.5 µM | actives 4.5% (n = 410,000); in the data active = activity change below about -60%; inconclusive = no clear call, values can overlap the other calls; inactive = above about -39%
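Two compound doses tested in HFFs infected with HCMV-luciferase, MOI 1 PFU/cell, 72 h at 37C. Lysate luminescence read with OneGlo; data normalized against buffer-only and 10uM Salinomycin inhibitor controls.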
Numbers stand for hits; n = inactive; u = inconclusive; x = not tested or not shown.

SMILES | VACV Venus inh | Lassa entry inh | HCV inhibitor | MARV entry inh | Vaccinia mCherry | HCMV inh
CC(=O)Nc1ccc(S(=O)(=O)NC2(C(F)(F)F)C(=O)Nc3c2c(=O)[nH]c(=O)n3-c2cccc(Cl)c2)cc1 (stereo unspecified) | n | n | x | n | n | n
COc1cccc(CN(C)C[C@@H]2OCc3ccccc3-c3c(n(C)c4ccccc34)C(=O)N([C@@H](C)CO)C[C@H]2C)c1 | u | x | x | x | u | -105
CCCCOC(=O)c1ccc(NC(=O)Cc2coc3ccc(C(C)C)cc23)cc1 | n | n | x | u | n | n
CS(=O)(=O)c1sc2nc(-c3cccs3)cc(-c3ccccc3)c2c1N | n | n | 8.91µM | n | n | n
O=C(N/N=C/c1ccccc1O)C(=O)N1CCCCCC1 | n | u | n | n | 7.9µM | n
COc1cc(/C=C/CN2CCC(C(=O)NC(c3ccc(F)cc3)c3ccc4ccccc4n3)CC2)ccc1OC(C)=O (stereo unspecified) | u | x | x | x | u | n
O=c1nc2sc3ccccc3n2c(=O)n1-c1cccc(Cl)c1 | n | u | 11µM | u | n | x
O=C1CN(C(=O)CSc2nc3ccccc3c(=O)n2Cc2ccc(F)cc2)c2ccccc2N1 | n | u | u | u | n | -64
CCCCN(CC)CCNC(=S)Nc1ccc2nc(N3CCN(C)CC3)cc(C)c2c1 | u | u | 0.89µM | 3.5µM | 13µM | n
COC(=O)c1ccc(CN2C(=O)c3ccccc3S2(=O)=O)cc1 | x | n | n | n | x | n
CCOc1ccc(CN2C(=O)c3ccccc3Sc3ccc(C(=O)O)cc32)cc1 | n | u | x | x | n | n
COc1cccc(-c2c(-c3cc(OC)cc(OC)c3)n(C)c3ccc(-c4ccc5cc[nH]c5c4)cc23)c1 | n | x | u | x | n | n
CCOc1ccc(C(=O)N2CCC(c3nnc(-c4ccccc4OC)o3)CC2)cc1 | n | n | x | n | n | n
Cc1ccc(C(=O)n2nc(C)c(S(=O)(=O)N3CCCCCC3)c2C)cc1C | n | n | x | x | n | n
Cc1cccc(-c2ccc3ncnc(NCc4cccs4)c3c2)c1 | x | x | x | x | x | -76
NS(=O)(=O)c1ccc(CCNC(=O)c2ccc([N+](=O)[O-])s2)cc1 | u | u | u | u | 11µM | -100
O=C(Cc1cccc(NC(=O)C2CCCN(C(=O)CCc3ccccc3)C2)c1)Nc1cccc(C(=O)N2CCOCC2)c1 (stereo unspecified) | n | x | u | x | n | n
COc1ccc(Cn2c(=O)c3oc4ccccc4c3n(CC(=O)Nc3cc(C)cc(C)c3)c2=O)cc1 | n | u | x | x | n | n
CCOC(=O)c1sc2nc(-c3ccco3)c3c(c2c1N)CC(C)(C)OC3 | 13µM | n | u | n | 10µM | n
CCc1ccc(C(=O)c2cn(CC(=O)Nc3ccc(Cl)cc3)c3cc4c(cc3c2=O)OCO4)cc1 | n | u | x | 4.47µM | n | n
CC(C)OCCCn1c(=O)c2ccccc2n2c(-c3ccc(F)c(F)c3)nnc12 | n | n | x | u | n | n
Cc1cc2c(c(-c3cnccn3)c1)OC(CNC(=O)c1ccccc1C(F)(F)F)C2 (stereo unspecified) | n | x | x | x | n | x
Cc1ccc([C@H]2C[C@]34CN(Cc5ccccc5)S(=O)(=O)[C@H]3C[C@H]2O4)cc1 | x | x | x | x | x | -88.4
Cc1ccc2oc(=O)c3cc(C(=O)N4CCN(c5ccccc5)CC4)sc3c2c1 | n | n | x | n | n | n
COc1ccc(NS(=O)(=O)c2cccc(NC(=O)c3ccc(Cl)nc3)c2)cc1 | u | 5µM | 2.8µM | u | n | -89
SMILES | VACV Venus inh | Lassa entry inh | HCV inhibitor | MARV entry inh | Vaccinia mCherry | HCMV inh
COc1cccc(-c2c(-c3cc(OC)cc(OC)c3)n(C)c3ccc(-c4cnc(N5CCOCC5)nc4)cc23)c1 | u | x | n | x | n | -65.1
COC(=O)CSc1ncnc2scc(-c3ccccc3)c12 | n | n | n | n | n | n
COc1nc(-c2ccccc2)cc(-c2ccc(OC)c(OC)c2)n1 | x | n | 1.8µM | u | x | n
NC(=O)CC(NC(=O)Cc1ccc(Br)cc1)c1ccc(N2CCN(c3ccccc3)CC2)c([N+](=O)[O-])c1 (stereo unspecified) | u | x | u | x | u | -62
Cn1c(C(=O)Nc2ccc(OC(F)(F)F)cc2)cc2c(=O)n3ccccc3nc21 | u | n | x | x | u | n
COc1ccc(COC(=O)NN=C2C[C@@H](O)[C@@H](O)[C@@H]3[C@H]4C(=O)N(c5cccc(Oc6ccccc6)c5)C(=O)[C@@H]4CC[C@H]23)cc1 | x | u | x | n | x | x
O=C(NNc1c2ccccc2nc2ccccc12)c1cccc(O)c1 | u | n | u | u | u | -61
COc1ccc(C(=O)N(C)Cc2ccccc2F)cc1S(=O)(=O)N1CCCC1 | x | x | n | x | x | n
COc1ccc(CN(C)C(=O)/C=C/c2ccc(S(=O)(=O)N3CCCCCC3)cc2)cc1 | u | 5µM | 11µM | u | u | u
O=C(OCC1OC(n2ncc(=O)[nH]c2=O)C(OC(=O)c2ccccc2)C1OC(=O)c1ccccc1)c1ccccc1 (stereo unspecified) | n | x | n | x | n | n
CCC1(c2ccc(F)cc2)NC(=O)N(CC(=O)Nc2cccc(S(=O)(=O)N3CCCCC3)c2)C1=O (stereo unspecified) | n | n | 10µM | u | n | n
COc1ccc(C2=C(Nc3ccc(Br)c(C)c3)c3ccccc3C2=O)cc1 | n | n | x | n | n | n
c1ccc2nc(-c3ccc4c(c3)OCO4)ccc2c1 | n | x | n | x | n | n
COc1cccc2[nH]c(-c3ccccn3)nc12 | x | x | x | x | x | n
O=C(Nc1ccccc1)C1=C[C@@H](C2CC2)C[C@@H](OCc2ccc(CO)cc2)O1 | n | x | 0.56µM | x | n | n
COc1cc2cc(c1Cl)N(C)C(=O)CC(OC(=O)C(C)N(C)C(C)=O)C1(C)OC1C(C)C1CC(O)(NC(=O)O1)C(OC)C=CC=C(C)C2 (stereo unspecified) | n | u | u | n | u | -80.5
Nc1nc(COC(=O)c2ccc3c(c2)OCCO3)nc(Nc2ccccc2)n1 | n | n | 11µM | n | n | n
Cn1cc(CN2CCCC(C(=O)Nc3cccc(-n4cccn4)c3)C2)cn1 (stereo unspecified) | n | n | n | n | n | n
COCc1cc(C)nc(SCC(=O)Nc2cc3c(cc2C#N)OCO3)c1C#N | n | n | 10µM | n | n | n
COc1ccc2c(C)nc(Nc3nc(-c4ccccc4)cc(=O)[nH]3)nc2c1 | 3.98µM | 4.61µM | 5.62µM | u | u | -93.3
Cc1ccc(S(=O)(=O)NCC(=O)NCC2CCCCC2)cc1C | n | n | n | n | n | n
NC(=O)CC(NC(=O)Cc1ccc(Br)cc1)c1ccc(NCC2CC2)c([N+](=O)[O-])c1 (stereo unspecified) | n | x | n | x | n | n
COc1ccccc1C(=O)N[C@@H]1c2ccccc2C2(CCN(C(=O)c3ccnn3C)CC2)[C@H]1OC | n | x | x | x | n | x
Cc1ccc2nc(Cl)c3cc(C(=O)NC4CCC(C)CC4)sc3c2c1 (stereo unspecified) | n | n | x | n | n | n
CC1Cc2cc(S(=O)(=O)NCCc3ccc(Cl)cc3)ccc2N1C(=O)C1CCC1 (stereo unspecified) | n | n | x | x | n | n
COc1cc(NCCCCCCN)c2ncccc2c1OC | n | u | u | u | n | u
COCCN(C)C(=O)c1cnn(-c2ncc3c(n2)-c2ccccc2CCC3)c1C1CC1 | n | x | x | x | n | x
COC(=O)c1ccc(Cn2nc(-c3ccc(C)cc3)ccc2=O)cc1 | n | n | n | n | n | n
O=C(COc1ccccc1[N+](=O)[O-])Nc1ccc(N2CCN(C(=O)c3cccs3)CC2)cc1 | n | u | 6.3µM | u | n | n
CCc1ccc(NC(=O)Cn2cc(S(=O)(=O)c3ccc(F)cc3)c(=O)c3cc(OC)ccc32)cc1 | n | n | x | n | u | n

Screening results: PubChem BioAssay, National Center for Advancing Translational Sciences (NCATS)
